HCV inh – qHTS Assay for Inhibitors of Hepatitis C Virus (HCV). Huh7.5.1 HCVcc-Cre infection, luciferase reporter, 44 h. Potency, µM (titrated, usually from 41.8 µM), for the others: top-dose activity change, negative = inhibition, actives largely listed as inhibitors. actives 3.4% (n = 340,000); active means well fitted inhibition curve with a large enough effect; inconclusive means small, poorly fitted or top-dose-only effect, or another doubt; inactive means no such curve, though single readings can be large or run the other way; further: potency means the concentration at half of the fitted maximal effect
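A cell-based infection assay in which seeded cells (1,000 per well) receive test compound after 4 h, are inoculated with HCVcc-Cre at approximately 0.5 moi, and are incubated 44 h before luminescence detection.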
VACV mCherry inh – qHTS for Stage-Specific Inhibitors of Vaccinia Orthopoxvirus: mCherry Reporter Primary qHTS; Vaccinia virus mCherry reporter infection, fluorescence; Potency, µM (top dose mostly 36.5 µM), without a hit: at the highest dose activity change, negative = inhibition, hits mostly inhibitors; actives 0.63% (n = 310,000); AID 720579, 2013; calls by dose curve; tested in A549 cells; further: potency means the concentration at half of the fitted maximal effect; nearly all actives have a fitted effect of over 35% in size
HCMV inh – qHTS Assay for inhibitors of the human cytomegalovirus (HCMV); AID 1259415, 2018; activity change, negative = inhibition, % at 57.5 µM; HFF cells, HCMV-luciferase reporter, 72 h; stronger effect = lower value; actives 4.5% (n = 410,000); in the data active means activity change below about -60%; inconclusive means no clear call, values can overlap the other calls; inactive means above about -39%
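After 16 h attachment at 37C, HFF cells received test compound and HCMV-luciferase (1 PFU/cell); reporter luminescence read 72 h later, data normalized against buffer-only and known inhibitor Salinomycin.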
FMDV inh – High Throughput Screening for Foot and Mouth Disease Virus Antivirals. Potency, µM (top dose mostly 57.9 µM), inactives show at the highest dose activity change, negative = inhibition, hits mostly inhibitors. AID 1159524, 2015. FMDV antiviral cell-based qHTS. actives 1.2% (n = 410,000); calls by dose curve; tested in HEK293T cells; further: read-out not given here; potency means the concentration at half of the fitted maximal effect; nearly all actives have a fitted effect of over 45% in size
Vaccinia Venus – qHTS for Stage-Specific Inhibitors of Vaccinia Orthopoxvirus: Venus Reporter Primary qHTS; Vaccinia virus Venus reporter expression, fluorescence; Potency, µM (doses to about 36.5 µM), without a hit: at the highest dose activity change, negative = inhibition, hits mostly inhibitors; actives 0.46% (n = 330,000); AID 720580, 2013; calls by dose curve; tested in A549 cells; further: potency means the concentration at half of the fitted maximal effect; nearly all actives have a fitted effect of over 30% in size
* marks the source's active call; other numbers are inactive results; i = inactive; ? = inconclusive; / = not tested or not shown; [ ] = dose if it differs, or a comment. The list is not random: actives were taken first. Their share in the collection is about 7.3%. On the % scale 0 is the no-effect control and ±100 the full control effect.

SMILES | HCV inh | VACV mCherry inh | HCMV inh | FMDV inh | Vaccinia Venus
CCCNC(=O)c1ccc(N2CCC3(CC2)CC(c2ccccc2)=NO3)c([N+](=O)[O-])c1 | ? | -9.1% | -16.2 | ? | -13.7%
C[C@@]12C(=O)Nc3cc(Cl)ccc3C(=O)N1[C@H]1c3cc(Br)ccc3OC[C@@H]1[C@@H]2c1ccccc1 | 10µM* | -3.9% | -64.3* | -10.6% | -23.1%
Cc1ccc(SCCCCN2CCNCC2)cc1 | 11.2µM* | / | -0.7 | 14.8% | /
COCC1CCN(C(=O)c2cc(COc3ccc4c(c3)CCCC4)on2)C1 (centres undefined) | ? | -1.2% | 28.3 | 0.3% | -15.4%
CCOC(=O)[C@]12CCC=C1N(Cc1ccc3c(c1)OCO3)C(=O)[C@H](CC(=O)NCc1cccc(C(F)(F)F)c1)C2 | / | ? | 12.9 | -19.4% | -22.2%
Cc1nnc(SCC(=O)Nc2cc(S(C)(=O)=O)ccc2Cl)n1Cc1ccccc1 | ? | -9.0% | 28.8 | -2.4% | 4.3%
O=C(Nc1ccccc1)N(C1=NCCCCS1)c1cccc2ccccc12 | 5.2% | / | 30.6 | 27.9% | /
Cc1ccc(-c2nn(-c3ccc(F)cc3)c3c2cnc2cc(F)c(F)cc23)cc1 | / | 7.9% | -2.8 | -7.4% | -2.1%
Nc1cc(=O)nc(SCC(=O)Nc2cccc(Cl)c2)n1CCc1ccccc1 | / | -10.6% | 7.0 | -19.6% | -2.1%
COc1ccccc1Nc1nc(N)nc(CN2CCN(c3ccccc3F)CC2)n1 | -5.6% | ? | 11.0 | -2.7% | -20.1%
Cc1cc(C)n(CCc2nc(-c3ccc(-c4ccccc4)cc3)cs2)n1 | ? | -0.5% | -65.2* | 4.1% | -12.7%
COc1ccc(OC)c(CCNC(=O)c2ccc(CS(=O)Cc3ccc(Cl)cc3)o2)c1 (centres undefined) | 10µM* | / | -4.8 | -20.6% | /
Cc1ccccc1N1CCN(c2ncnc3scc(-c4cccs4)c23)CC1 | 10µM* | / | -66.9* | ? | /
O=C(CN1CCN(Cc2ccc(Cl)cc2)CC1)N1CCc2ccccc21 | ? | -17.8% | 8.5 | -15.7% | -14.6%
Cc1ccc(/C(N)=N/OC(=O)C(C)c2ccc([N+](=O)[O-])cc2)cc1 (centres undefined) | -3.5% | -9.7% | -18.6 | 5.4% | 0.7%
COc1ccc2c(c1)cc1c(=O)n(CC(=O)NCCCc3ccccc3)nc(C)n12 | / | -2.2% | 6.8 | -7.4% | -10.3%
O=C(/C=C/c1ccccc1Cl)Nc1cccc(O)c1 | -9.8% | / | 28.1 | -13.0% | /
Cn1c(/C=C/c2cccc([N+](=O)[O-])c2)c([N+](=O)[O-])c(=O)n(C)c1=O | ? | ? | -102.3* | 12.6µM* | ?
O=C(COC(=O)c1n[nH]c2ccccc12)Nc1cccc(S(=O)(=O)N2CCOCC2)c1 | -18.1% | -24.3% | -22.1 | 0.0% | -17.5%
CC(=O)Nc1ccc(C2Sc3ccccc3NC3=C2C(=O)c2ccccc23)cc1 (centres undefined) | / | -20.1% | -28.6 | 126.1% | -19.9%
Cc1cccc(-n2c(/C=C/c3ccccc3O)nc3ccccc3c2=O)c1 | / | -23.9% | -98.2* | ? | ?
COc1cc2c(cc1OC)C(COc1ccc([N+](=O)[O-])cc1)N(C(C)=O)CC2 (centres undefined) | 10µM* | / | -37.6 | ? | /
CSc1ccc(CN2CCC(n3nccc3NC(=O)CCCc3ccccc3)CC2)cc1 | ? | -23.4% | -68.3* | -15.4% | -25.1%
CCOC(=O)c1c(NC(=O)c2ccc(S(=O)(=O)N3CCC(C)CC3)cc2)sc2c1CCN(CC)C2 | / | -29.2% | -81.8* | -7.4% | ?
O=[N+]([O-])c1ccc(-c2nc(Cl)c3c(n2)CCCC3)o1 | / | 11.2µM* | -69.0* | -25.0% | ?
SMILES | HCV inh | VACV mCherry inh | HCMV inh | FMDV inh | Vaccinia Venus
CC1Cc2ccccc2N1C(=O)CSc1nnc2c(n1)[nH]c1ccccc12 (centres undefined) | -5.4% | / | -4.9 | 14.1µM* | -5.0%
COc1ccc(CN2C[C@H]3CCCN3c3cc(Br)ccc3S2(=O)=O)cc1 | ? | ? | / | -27.3% | -25.3%
CC1(C(=O)NCCc2c[nH]c3ccccc23)CCN1Cc1ccccc1OC(F)F (centres undefined) | / | ? | -96.3* | -25.5% | 0.9%
COc1ccc(NC(=O)C2CCCN(S(=O)(=O)c3ccc4c(c3)CCCN4C(C)=O)C2)cc1Cl (centres undefined) | 2.51µM* | i | ? | ? | -2.3%
COC1CCC(OC2CC(C3(C)CCC4(CC(O)C(C)C(C(C)/C=C(\C)C(=O)C(C)CC(C)C(=O)O)O4)O3)OC3(OC(C4OC(O)(CO)C(C)CC4C)CC3C)C2C)OC1C (centres undefined) | 0.316µM* | 6.31µM* | -97.6* | 17.8µM* | 7.94µM*
Cn1cc(CN(C(=O)Nc2ccccc2)C2CCCCC2)c2ccccc21 | / | ? | -105.0* | 26.5% | -20.1%
COC(=O)c1[nH]c2cc(OC)ccc2c1NC(=O)c1c(F)cccc1F | 12.6µM* | / | -15.7 | 12.0% | /
CCc1nc(CN2CCCC(C(=O)c3ccc4c5c(cccc35)CC4)C2)c(C)[nH]1 (centres undefined) | 10µM* | -22.2% | ? | ? | -12.6%
CCOC(=O)C1CCN(C(=O)CSc2n[nH]c(-c3ccccc3Cl)n2)CC1 | / | -12.3% | 12.0 | -10.5% | -4.8%
C=C[C@@H]1c2cc(C)ccc2N(S(=O)(=O)c2ccc(C)cc2)[C@H](c2ccc(C(=O)OC)cc2)C1(C#N)C#N | / | i | / | / | -3.6%
COc1ccc(-c2cc(CNc3nc(NCc4ccccc4OC)nc4ccsc34)on2)cc1 | / | -8.6% | -22.2 | ? | -27.9%
O=C(O)COc1ccc(Br)cc1/C=N/O | 16.9% | / | -20.1 | 7.7% | -10.9%
CC(OC(=O)CCC(=O)c1ccc(Cl)s1)C(=O)NC1(C#N)CCCCC1 (centres undefined) | 2.2% | -9.3% | -0.3 | 18.5% | -10.8%
CCc1ccc(C(=O)OCC(=O)c2c(N)n(CC(C)C)c(=O)n(C)c2=O)cc1 | ? | -22.4% | -64.8* | ? | -15.0%
N#CC(C#N)=NNc1ccc(S(=O)(=O)N2CCCC2)cc1 | 1.3% | i | -11.4 | 31.6µM* | -10.5%
COc1ccc(-c2cccc(NC(=O)c3ccc4c(c3)OCO4)c2)nn1 | 15.8µM* | -22.0% | -19.6 | 26.6% | -12.5%
C/C=C/[C@@H]1[C@@H](S(=O)(=O)c2ccccc2)CC(=O)N1Cc1ccccc1 | / | / | -6.8 | / | /
CCOCCCn1c(SCC(=O)Nc2ccc(F)cc2)nc2c(sc3ccccc32)c1=O | / | -16.5% | -13.0 | -11.6% | -22.2%
COc1ccc(S(=O)(=O)Nc2ccc3cn[nH]c3c2)cc1C | -19.9% | -15.7% | 14.5 | 0.0% | -13.7%
CCOC(=O)c1sc(NC(=O)CSc2ncccn2)nc1C | 15.8µM* | -24.9% | -11.1 | 33.2% | -20.1%
C=CCOc1ccccc1CNc1ccc2c(c1)OCCO2 | ? | -25.5% | / | 17.8µM* | -14.9%
COc1ccc(C(=O)Nc2ccc(S(=O)(=O)N3CCc4ccccc43)cc2)cc1 | 11.2µM* | ? | -90.3* | ? | -27.4%
CN(C)CCCNC(=O)/C(=C/c1ccc(-c2ccc([N+](=O)[O-])cc2)o1)NC(=O)c1ccccc1 | ? | / | -8.3 | -27.0% | /
O=C1NC(=Nc2ccccc2)S/C1=C\c1cccn1-c1ccccc1 | 2.82µM* | / | -24.8 | 0.0% | ?

Bioassay records deposited in PubChem BioAssay by National Center for Advancing Translational Sciences (NCATS).
